From PubChem
FMDV inh: foot and mouth disease virus antiviral activity; Potency, µM (top dose mostly 57.9 µM), usual class: inhibitors; 410,000 tested, 1.2% active; AID 1159524; FMDV antiviral cell-based qHTS; calls by dose curve; tested in HEK293T cells; further: read-out not given here; nearly all actives have a fitted effect of over 45% in size
MARV entry inh: blocks Marburg virus binding to or entry into cells. Marburg virus pseudotyped entry inhibition, cell reporter. Potency, µM (titrated, usually from 37.8 µM), actives largely listed as inhibitors. 300,000 tested, 1.8% active. AID 540276; calls by dose curve; tested in HEK293 cells
Lassa entry inh: Lassa virus entry inhibition; Lassa virus pseudotype entry inhibition, cell reporter; Potency, µM (titrated, usually from 37.9 µM), most hits filed as inhibitors; 300,000 tested, 1.2% active; calls by dose curve; tested in HEK293 cells; further: nearly all actives have a fitted effect of over 50% in size
SARS PLpro yeast: SARS-CoV PLP inhibition in yeast | Potency, µM (series often up to 32.9 µM), usual class: activators | S. cerevisiae expressing SARS-CoV PLpro, growth rescue | 330,000 tested, 0.19% active; calls by dose curve; further: nearly all actives have a fitted effect of over 55% in size
HCMV antiviral: blocks human cytomegalovirus replication. HFF cells, HCMV-luciferase reporter, 72 h; active compounds read low. activity change, negative = inhibition, % at 57.5 µM. 410,000 tested, 4.5% active. AID 1259415; in the data active means activity change below about -60%; inconclusive means no clear call, values can overlap the other calls; inactive means above about -39%
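Luciferase read-out from HCMV-luciferase-infected HFFs (MOI 1 PFU/cell) 72 h post infection at 37C; compounds added after 16 h cell attachment; activity normalized between buffer-only basal and Salinomycin (10uM) inhibitor controls.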
HCV inhibitor: HCV inhibition; Huh7.5.1 HCVcc-Cre infection, luciferase reporter, 44 h; Potency, µM (doses to about 41.8 µM), usual class: inhibitors; 340,000 tested, 3.4% active; AID 651820; active means well fitted inhibition curve with a large enough effect; inconclusive means small, poorly fitted or top-dose-only effect, or another doubt; inactive means no such curve, though single readings can be large or run the other way
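Cells seeded at 1,000/well and cultured 4 h, then compounds added followed by HCVcc-Cre virus (~0.5 moi). After 44 h further culture, luciferase substrate was added, plates held 15 min at room temperature, and luminescence read for 15 sec.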
Each line names hits and unclear results; the compound was inactive in the other large screens; ! = not confirmed by another sample. Most compounds without a hit are left out; they make up all but 8% or so of the library.

CC(C)Cc1nc2cc(NS(=O)(=O)N(C)C)cc(C(=O)N3CCOc4ccccc4C3)c2n1C	none (no result: MARV entry inh, Lassa entry inh, SARS PLpro yeast, HCMV antiviral, HCV inhibitor)
COc1cc([C@@H]2c3cc4c(cc3[C@@H](O[C@@H]3O[C@@H]5CO[C@@H](C)O[C@H]5[C@H](O)[C@H]3O)[C@H]3COC(=O)[C@H]23)OCO4)cc(OC)c1O	HCMV antiviral -99, HCV inhibitor inconclusive (no result: MARV entry inh, Lassa entry inh, SARS PLpro yeast)
COC(=O)c1ccc(/C=C/c2nc3ccccc3c(=O)[nH]2)cc1	MARV entry inh inconclusive, Lassa entry inh inconclusive
Cc1cc(-n2c(C)cc(C(=S)N3CCOCC3)c2C)ccc1Br	FMDV inh inconclusive, HCMV antiviral -66, HCV inhibitor inconclusive
O=C(OCn1ncc(Cl)c(Cl)c1=O)c1ccccc1Cl	FMDV inh 10µM, MARV entry inh 4.6µM, Lassa entry inh 6.5µM, HCMV antiviral -103, HCV inhibitor 4µM
CCOc1ccc(CCNC(=O)CN2C(=O)c3cccnc3Oc3ccc(C)cc32)cc1OCC	none (no result: MARV entry inh)
COc1ccccc1-c1cc(C(=O)N2CCc3ccccc3C2)c2ccccc2n1	none (no result: FMDV inh, Lassa entry inh, HCMV antiviral, HCV inhibitor)
COC(=O)c1cc(-c2ccccc2)sc1NC(=O)CN1C(=O)c2ccccc2C1=O	HCMV antiviral -64.1, HCV inhibitor inconclusive
CC(NC(=O)CSC1=NCCS1)c1ccccc1 (centres undefined)	HCMV antiviral -76
C=C(Cl)COc1ccc2c(CC)cc(=O)oc2c1	HCV inhibitor 8.91µM (no result: FMDV inh)
CCOc1ccc(C(C)NC(=S)NCc2ccc(Cl)cc2)cc1 (centres undefined)	HCMV antiviral -74, HCV inhibitor inconclusive (no result: MARV entry inh, Lassa entry inh)
Cc1nnc(N2CCN(c3ccccc3F)CC2)c2c1nnn2Cc1ccccc1	none (no result: SARS PLpro yeast, HCV inhibitor)
CCOC(=O)c1cnc2ccc(C)cc2c1Nc1ccc(N(CC)CC)cc1	MARV entry inh inconclusive, Lassa entry inh inconclusive, HCMV antiviral -106.2 (no result: SARS PLpro yeast, HCV inhibitor)
COc1cc(C(=O)OCc2cc3ccccc3[nH]c2=O)cc(OC)c1OC	HCMV antiviral -86.1
COc1ccc(CCNC(=O)COc2cc(O)c3c(c2)OC(C)(C)CC3=O)cc1	HCV inhibitor inconclusive (no result: MARV entry inh, Lassa entry inh)
COc1cc(SC)ccc1C(=O)OCC(=O)N1CC(=O)Nc2ccccc21	HCV inhibitor 10µM
COc1ccc2nc(S(=O)Cc3ncc(C)c(OC)c3C)[nH]c2c1 (centres undefined)	HCV inhibitor 2.2µM!
CC(=O)OCCNc1cc(SCc2ccco2)c2nonc2c1[N+](=O)[O-]	FMDV inh 32µM, MARV entry inh inconclusive, HCV inhibitor inconclusive (no result: HCMV antiviral)
CN(C)c1ccc(C(=O)N/N=C/C23CC[C@@H](O)CC2(O)CC[C@@H]2[C@@H]3CCC3(C)C(C4=CC(=O)OC4)CCC23O)cc1 (some centres undefined)	FMDV inh inconclusive, HCMV antiviral -98.6 (no result: MARV entry inh, Lassa entry inh)
Cc1cccc(C(=O)NC2CC3CCCC(C2)N3Cc2ccccc2)c1 (centres undefined)	MARV entry inh 3.2µM
COc1cc(COc2ccc3c(C)c(Cc4ccccc4)c(=O)oc3c2)cc(OC)c1OC	FMDV inh inconclusive, MARV entry inh inconclusive, Lassa entry inh inconclusive, HCV inhibitor inconclusive
O=C1c2cccc3c(N4CCCCC4)ccc(c23)C(=O)N1c1ccccc1O	HCMV antiviral -96, HCV inhibitor inconclusive (no result: MARV entry inh, Lassa entry inh)
CCOC(=O)c1c(NC(NC(=O)CF)C(Cl)(Cl)Cl)sc2c1CCCC2 (centres undefined)	MARV entry inh inconclusive, Lassa entry inh inconclusive, HCV inhibitor inconclusive
CCOc1ccc(-n2nc3cc(C)c(NC(=O)CC)cc3n2)cc1	none (no result: SARS PLpro yeast, HCV inhibitor)
O=C(COC(=O)CNC(=O)c1ccco1)NCc1ccc(F)cc1	none
CCO[C@H]1c2c(ccc3ccc(=O)oc23)OC(C)(C)[C@H]1O	none (no result: MARV entry inh, Lassa entry inh)
CN(C(=O)COc1ccccc1C(=O)NCCOc1ccccc1)c1ccccc1	FMDV inh 8.9µM, MARV entry inh inconclusive, Lassa entry inh 11µM, HCMV antiviral -93, HCV inhibitor 8.9µM
C[C@@H]1CC2=C(C(=O)OC(C)(C)O2)[C@H](c2ccc(Cl)cc2)O1	none (no result: MARV entry inh, Lassa entry inh, SARS PLpro yeast, HCV inhibitor)
CCN1C(=S)NC(c2cccs2)C(C(=O)OC)=C1C (centres undefined)	Lassa entry inh inconclusive (no result: FMDV inh, SARS PLpro yeast, HCMV antiviral, HCV inhibitor)
CCOC(=O)C1=C(c2ccccc2)NC(SCC(=O)Nc2ccccc2C)=C(C#N)[C@@H]1c1ccco1	MARV entry inh 23µM (no result: FMDV inh, Lassa entry inh, SARS PLpro yeast, HCMV antiviral, HCV inhibitor)
COc1ccc(-n2nc(C(=O)NCC(=O)Nc3cc(Cl)c(OC)cc3OC)c3ccccc3c2=O)cc1	MARV entry inh inconclusive, HCV inhibitor 32µM
CC1CCCN(C(=S)SCC(=O)c2cc(Br)cc(Br)c2O)C1 (centres undefined)	none
COc1ccc(C2(C)NC(=O)N(CC3CCCCC3)C2=O)cc1 (centres undefined)	none
CCCCn1c(SCC(=O)/C(C#N)=C(\C)N)nc2ccccc2c1=O	Lassa entry inh inconclusive, HCMV antiviral -73, HCV inhibitor inconclusive
COc1ccc(OCC(=O)Nc2cccc(S(=O)(=O)N(C)c3ccccc3)c2)c([N+](=O)[O-])c1	none (no result: MARV entry inh, Lassa entry inh)
COc1ccc(-c2ccc(SCc3cccnc3)nn2)cc1OC	HCMV antiviral -63, HCV inhibitor inconclusive (no result: MARV entry inh, Lassa entry inh)
COc1ccc(N(C(=O)COc2c(C)cccc2C)S(=O)(=O)c2ccc(Cl)cc2)cc1	Lassa entry inh inconclusive (no result: MARV entry inh, SARS PLpro yeast, HCV inhibitor)
COc1ccc(/C=C/C(=O)Nc2ccc(C(C)=O)cc2)cc1S(=O)(=O)N1CCOCC1	none (no result: MARV entry inh, Lassa entry inh, SARS PLpro yeast, HCV inhibitor)
CCOC(=O)c1c(NC(=O)CCCOc2ccc(Cl)cc2)sc2c1CCC2	none (no result: MARV entry inh, SARS PLpro yeast, HCV inhibitor)
CC(=O)c1ccc(OCc2cc(C(=O)N3CCN(c4ccccc4)CC3C)no2)cc1 (centres undefined)	HCV inhibitor 22µM (no result: MARV entry inh, Lassa entry inh)
CC(C)(C)c1ccc(C(=O)CCCSC2=C(C#N)C(c3ccco3)C3=C(CCCC3=O)N2)cc1 (centres undefined)	MARV entry inh inconclusive, Lassa entry inh inconclusive, HCMV antiviral inconclusive, HCV inhibitor 6.3µM
CC(=O)N(Cc1cc2c(C)cc(C)cc2[nH]c1=O)C1CCCCC1	MARV entry inh inconclusive
C#CCCCO/N=C1\C[C@@H](O)[C@@H](O)[C@@H]2[C@@H]3C(=O)N(C[C@@H]4CCCO4)C(=O)[C@@H]3CC[C@H]12	none (no result: FMDV inh, Lassa entry inh, SARS PLpro yeast, HCMV antiviral, HCV inhibitor)
CC1(C)CN(C2CCCCC2)C(=O)[C@@H]1CC(=O)Nc1ccccc1	none (no result: FMDV inh, MARV entry inh, SARS PLpro yeast, HCMV antiviral, HCV inhibitor)
CCS(=O)(=O)Nc1ccc(C2=NN(C(=O)c3ccco3)C(c3ccc(Cl)o3)C2)cc1 (centres undefined)	FMDV inh 28µM, MARV entry inh inconclusive, Lassa entry inh inconclusive, HCV inhibitor 22µM
C/C(CC1CC(C)OC1=O)=N\NC(N)=S (centres undefined)	SARS PLpro yeast inconclusive (no result: MARV entry inh, Lassa entry inh)
O=S(=O)(/N=C(/NS(=O)(=O)c1ccccc1)c1ccccc1)c1ccccc1	HCMV antiviral -106
COc1cccc(C(=O)CC(=O)C(=O)Nc2ccc(C)cc2Cl)c1	none
CCC[C@H]1[C@@H](NC(=O)Nc2ccc(C(C)C)cc2)CC[C@@]23CCCN2C(=O)CCC[C@@H]13	none (no result: FMDV inh, MARV entry inh, Lassa entry inh, SARS PLpro yeast, HCV inhibitor)
COc1cc(Cl)cc2c1Sc1ccccc1/C2=C/CCN(C)C	MARV entry inh inconclusive, Lassa entry inh inconclusive, HCV inhibitor 4.47µM (no result: HCMV antiviral)
